{
  "source": "ChEMBL document CHEMBL2218924",
  "about": "“A broad activity screen in support of a chemogenomic map for kinase signalling research and drug discovery” (Biochem J, 2013)",
  "key": {"[1]": {"target": "T1, Ephrin type-B receptor 1 (Homo sapiens) (UniProt P54762)", "T1 sequence (whole entry)": "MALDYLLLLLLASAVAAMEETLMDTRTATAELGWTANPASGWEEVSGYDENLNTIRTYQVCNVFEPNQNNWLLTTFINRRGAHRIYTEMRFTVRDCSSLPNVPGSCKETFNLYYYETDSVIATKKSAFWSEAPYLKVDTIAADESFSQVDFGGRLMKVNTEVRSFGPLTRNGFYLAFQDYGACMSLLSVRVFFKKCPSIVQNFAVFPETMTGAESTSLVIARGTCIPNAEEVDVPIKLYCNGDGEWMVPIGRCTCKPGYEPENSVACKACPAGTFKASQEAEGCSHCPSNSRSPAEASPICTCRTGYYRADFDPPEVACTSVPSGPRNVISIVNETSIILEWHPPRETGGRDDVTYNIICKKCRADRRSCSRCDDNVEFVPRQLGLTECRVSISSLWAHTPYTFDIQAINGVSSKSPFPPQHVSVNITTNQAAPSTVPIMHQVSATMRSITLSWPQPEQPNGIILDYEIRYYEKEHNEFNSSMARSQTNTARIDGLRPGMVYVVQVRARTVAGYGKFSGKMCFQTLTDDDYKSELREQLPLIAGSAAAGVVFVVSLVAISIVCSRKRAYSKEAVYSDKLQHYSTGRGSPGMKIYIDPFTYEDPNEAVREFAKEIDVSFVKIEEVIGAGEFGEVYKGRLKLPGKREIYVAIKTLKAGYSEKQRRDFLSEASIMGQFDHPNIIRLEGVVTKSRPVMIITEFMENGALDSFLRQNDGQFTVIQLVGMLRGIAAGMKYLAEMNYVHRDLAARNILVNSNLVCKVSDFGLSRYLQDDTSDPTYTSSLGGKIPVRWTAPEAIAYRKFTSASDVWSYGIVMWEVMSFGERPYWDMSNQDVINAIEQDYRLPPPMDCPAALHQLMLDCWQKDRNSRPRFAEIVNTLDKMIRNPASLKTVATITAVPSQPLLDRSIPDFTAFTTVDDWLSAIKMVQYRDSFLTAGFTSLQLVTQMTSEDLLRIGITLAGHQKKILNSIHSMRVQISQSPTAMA", "details": "at 10 µM; call rule not given here"}, "[2]": {"target": "T2, Ephrin type-B receptor 2 (Homo sapiens) (UniProt P29323)", "T2 sequence (whole entry)": "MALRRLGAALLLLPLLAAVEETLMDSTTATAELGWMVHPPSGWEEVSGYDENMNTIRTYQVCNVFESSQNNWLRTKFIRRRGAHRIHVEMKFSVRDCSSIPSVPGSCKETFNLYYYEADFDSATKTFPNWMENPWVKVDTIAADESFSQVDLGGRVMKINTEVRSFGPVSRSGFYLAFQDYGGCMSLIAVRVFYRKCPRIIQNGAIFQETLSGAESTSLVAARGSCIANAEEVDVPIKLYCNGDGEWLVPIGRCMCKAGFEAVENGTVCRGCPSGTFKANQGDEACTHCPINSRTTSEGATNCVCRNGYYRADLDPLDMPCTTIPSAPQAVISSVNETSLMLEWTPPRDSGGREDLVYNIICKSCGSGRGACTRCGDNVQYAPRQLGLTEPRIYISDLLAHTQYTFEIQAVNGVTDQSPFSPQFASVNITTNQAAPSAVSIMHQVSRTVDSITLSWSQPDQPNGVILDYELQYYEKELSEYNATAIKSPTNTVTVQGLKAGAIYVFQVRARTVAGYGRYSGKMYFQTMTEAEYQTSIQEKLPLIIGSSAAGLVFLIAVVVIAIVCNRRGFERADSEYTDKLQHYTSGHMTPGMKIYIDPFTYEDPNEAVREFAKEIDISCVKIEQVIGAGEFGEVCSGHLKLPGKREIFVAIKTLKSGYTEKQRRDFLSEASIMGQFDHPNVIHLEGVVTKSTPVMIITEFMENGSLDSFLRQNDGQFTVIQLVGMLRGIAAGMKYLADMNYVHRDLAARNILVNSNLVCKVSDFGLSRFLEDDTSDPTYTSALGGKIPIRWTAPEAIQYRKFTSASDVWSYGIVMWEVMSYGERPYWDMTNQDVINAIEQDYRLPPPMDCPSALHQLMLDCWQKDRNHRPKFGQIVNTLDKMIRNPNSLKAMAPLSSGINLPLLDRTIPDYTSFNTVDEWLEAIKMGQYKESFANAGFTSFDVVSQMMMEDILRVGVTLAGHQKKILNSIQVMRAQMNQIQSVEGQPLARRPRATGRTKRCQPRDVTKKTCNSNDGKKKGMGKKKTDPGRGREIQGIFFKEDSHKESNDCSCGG", "details": "at 1 µM"}, "[3]": {"target": "T2, Ephrin type-B receptor 2 (Homo sapiens)", "details": "at 10 µM"}, "[4]": {"target": "T3, Ephrin type-B receptor 3 (Homo sapiens) (UniProt P54753)", "T3 sequence (whole entry)": "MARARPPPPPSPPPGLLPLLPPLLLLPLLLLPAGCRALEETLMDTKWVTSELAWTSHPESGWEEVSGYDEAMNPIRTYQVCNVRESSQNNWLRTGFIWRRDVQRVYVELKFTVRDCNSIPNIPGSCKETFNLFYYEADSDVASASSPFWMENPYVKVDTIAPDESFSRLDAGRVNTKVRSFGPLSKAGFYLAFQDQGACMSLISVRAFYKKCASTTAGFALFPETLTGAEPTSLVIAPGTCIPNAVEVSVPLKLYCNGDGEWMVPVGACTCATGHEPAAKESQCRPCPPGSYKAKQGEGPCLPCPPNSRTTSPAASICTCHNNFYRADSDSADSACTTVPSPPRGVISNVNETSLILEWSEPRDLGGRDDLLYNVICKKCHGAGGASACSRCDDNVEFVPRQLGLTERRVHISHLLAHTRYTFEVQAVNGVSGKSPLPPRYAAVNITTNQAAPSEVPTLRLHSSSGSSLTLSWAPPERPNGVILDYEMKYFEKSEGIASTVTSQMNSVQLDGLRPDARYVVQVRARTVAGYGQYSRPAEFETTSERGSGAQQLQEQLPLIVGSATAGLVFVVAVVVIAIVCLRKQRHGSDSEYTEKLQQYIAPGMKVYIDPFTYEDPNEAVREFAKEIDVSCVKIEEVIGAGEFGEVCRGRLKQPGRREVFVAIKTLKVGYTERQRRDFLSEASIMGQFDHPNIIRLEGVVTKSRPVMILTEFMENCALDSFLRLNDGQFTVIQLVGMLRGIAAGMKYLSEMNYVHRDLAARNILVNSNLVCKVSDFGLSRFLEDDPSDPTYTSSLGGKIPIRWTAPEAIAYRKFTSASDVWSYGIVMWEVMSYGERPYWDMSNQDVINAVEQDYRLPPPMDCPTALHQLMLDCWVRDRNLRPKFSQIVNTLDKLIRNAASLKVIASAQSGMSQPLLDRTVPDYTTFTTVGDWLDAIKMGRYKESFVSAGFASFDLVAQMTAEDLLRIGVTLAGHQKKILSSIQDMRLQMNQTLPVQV", "details": "at 1 µM"}, "[5]": {"target": "T3, Ephrin type-B receptor 3 (Homo sapiens)", "details": "at 10 µM"}, "[6]": {"target": "T4, Ephrin type-B receptor 4 (Homo sapiens) (UniProt P54760)", "T4 sequence (whole entry)": "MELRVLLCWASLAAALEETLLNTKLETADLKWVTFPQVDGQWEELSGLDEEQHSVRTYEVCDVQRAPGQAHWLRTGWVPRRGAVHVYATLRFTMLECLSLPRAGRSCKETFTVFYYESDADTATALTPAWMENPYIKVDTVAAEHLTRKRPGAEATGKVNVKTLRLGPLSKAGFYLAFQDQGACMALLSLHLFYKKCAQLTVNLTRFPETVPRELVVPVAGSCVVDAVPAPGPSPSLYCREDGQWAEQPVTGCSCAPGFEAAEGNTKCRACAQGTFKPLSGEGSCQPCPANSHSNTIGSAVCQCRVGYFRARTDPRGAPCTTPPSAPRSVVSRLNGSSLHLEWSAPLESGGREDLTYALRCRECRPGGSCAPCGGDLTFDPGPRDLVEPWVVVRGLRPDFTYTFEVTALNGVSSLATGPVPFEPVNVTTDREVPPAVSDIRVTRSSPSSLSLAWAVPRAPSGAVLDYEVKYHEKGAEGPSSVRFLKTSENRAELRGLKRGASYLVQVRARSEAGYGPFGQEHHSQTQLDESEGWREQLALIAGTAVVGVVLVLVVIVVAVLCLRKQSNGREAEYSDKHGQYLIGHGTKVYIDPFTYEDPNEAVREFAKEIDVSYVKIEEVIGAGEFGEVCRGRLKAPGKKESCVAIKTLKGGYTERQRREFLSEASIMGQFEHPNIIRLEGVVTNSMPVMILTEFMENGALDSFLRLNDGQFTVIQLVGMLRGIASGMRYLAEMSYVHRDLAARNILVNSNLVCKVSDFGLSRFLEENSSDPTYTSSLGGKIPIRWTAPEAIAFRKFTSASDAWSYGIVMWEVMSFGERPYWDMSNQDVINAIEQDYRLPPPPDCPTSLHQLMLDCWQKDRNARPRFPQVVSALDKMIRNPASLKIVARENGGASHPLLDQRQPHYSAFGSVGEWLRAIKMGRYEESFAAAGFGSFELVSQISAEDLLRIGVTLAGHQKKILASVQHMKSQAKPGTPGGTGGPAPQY", "details": "at 1 µM"}, "[7]": {"target": "T4, Ephrin type-B receptor 4 (Homo sapiens)", "details": "at 10 µM"}, "[8]": {"target": "Receptor tyrosine-protein kinase erbB-4 (Homo sapiens) (UniProt Q15303)", "sequence (Q15303 whole entry)": "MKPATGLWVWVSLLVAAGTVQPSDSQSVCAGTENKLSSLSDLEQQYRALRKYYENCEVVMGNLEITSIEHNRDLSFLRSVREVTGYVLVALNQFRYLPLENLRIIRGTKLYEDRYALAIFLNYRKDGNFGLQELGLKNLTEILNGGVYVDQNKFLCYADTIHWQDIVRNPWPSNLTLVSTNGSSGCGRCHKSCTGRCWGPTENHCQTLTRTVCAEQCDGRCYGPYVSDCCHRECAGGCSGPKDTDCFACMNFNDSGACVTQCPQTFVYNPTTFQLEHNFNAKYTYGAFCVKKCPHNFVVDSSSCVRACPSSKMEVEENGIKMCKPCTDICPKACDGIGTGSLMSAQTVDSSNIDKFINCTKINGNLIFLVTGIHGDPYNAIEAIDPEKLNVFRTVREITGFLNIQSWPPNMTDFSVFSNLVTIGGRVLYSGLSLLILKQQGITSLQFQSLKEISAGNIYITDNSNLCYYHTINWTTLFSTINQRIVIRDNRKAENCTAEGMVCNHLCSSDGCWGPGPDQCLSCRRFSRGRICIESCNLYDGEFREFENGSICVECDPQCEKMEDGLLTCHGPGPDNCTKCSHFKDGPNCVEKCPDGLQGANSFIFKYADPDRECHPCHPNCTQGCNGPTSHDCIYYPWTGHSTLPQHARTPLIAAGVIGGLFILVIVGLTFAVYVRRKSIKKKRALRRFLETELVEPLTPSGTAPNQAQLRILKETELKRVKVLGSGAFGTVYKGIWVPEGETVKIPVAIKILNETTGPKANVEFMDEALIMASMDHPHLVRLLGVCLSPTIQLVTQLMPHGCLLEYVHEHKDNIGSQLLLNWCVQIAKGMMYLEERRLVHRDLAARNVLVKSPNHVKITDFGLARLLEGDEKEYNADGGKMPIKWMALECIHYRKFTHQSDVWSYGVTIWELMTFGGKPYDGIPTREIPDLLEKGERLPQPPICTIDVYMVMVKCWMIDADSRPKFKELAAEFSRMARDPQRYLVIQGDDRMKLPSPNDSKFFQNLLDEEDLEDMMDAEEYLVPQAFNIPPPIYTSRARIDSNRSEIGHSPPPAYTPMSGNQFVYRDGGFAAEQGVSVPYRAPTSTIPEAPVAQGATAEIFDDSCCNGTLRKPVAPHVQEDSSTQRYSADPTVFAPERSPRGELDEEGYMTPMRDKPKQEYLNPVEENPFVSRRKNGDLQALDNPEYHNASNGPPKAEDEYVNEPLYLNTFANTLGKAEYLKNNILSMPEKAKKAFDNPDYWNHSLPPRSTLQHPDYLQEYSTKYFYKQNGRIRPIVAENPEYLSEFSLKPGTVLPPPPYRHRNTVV", "details": "at 1 µM"}, "[9]": {"target": "Receptor tyrosine-protein kinase erbB-4 (Homo sapiens) (UniProt Q15303)", "details": "at 10 µM"}, "[10]": {"target": "Focal adhesion kinase 1 (Homo sapiens) (UniProt Q05397)", "sequence (Q05397 2-1052 limits assumed)": "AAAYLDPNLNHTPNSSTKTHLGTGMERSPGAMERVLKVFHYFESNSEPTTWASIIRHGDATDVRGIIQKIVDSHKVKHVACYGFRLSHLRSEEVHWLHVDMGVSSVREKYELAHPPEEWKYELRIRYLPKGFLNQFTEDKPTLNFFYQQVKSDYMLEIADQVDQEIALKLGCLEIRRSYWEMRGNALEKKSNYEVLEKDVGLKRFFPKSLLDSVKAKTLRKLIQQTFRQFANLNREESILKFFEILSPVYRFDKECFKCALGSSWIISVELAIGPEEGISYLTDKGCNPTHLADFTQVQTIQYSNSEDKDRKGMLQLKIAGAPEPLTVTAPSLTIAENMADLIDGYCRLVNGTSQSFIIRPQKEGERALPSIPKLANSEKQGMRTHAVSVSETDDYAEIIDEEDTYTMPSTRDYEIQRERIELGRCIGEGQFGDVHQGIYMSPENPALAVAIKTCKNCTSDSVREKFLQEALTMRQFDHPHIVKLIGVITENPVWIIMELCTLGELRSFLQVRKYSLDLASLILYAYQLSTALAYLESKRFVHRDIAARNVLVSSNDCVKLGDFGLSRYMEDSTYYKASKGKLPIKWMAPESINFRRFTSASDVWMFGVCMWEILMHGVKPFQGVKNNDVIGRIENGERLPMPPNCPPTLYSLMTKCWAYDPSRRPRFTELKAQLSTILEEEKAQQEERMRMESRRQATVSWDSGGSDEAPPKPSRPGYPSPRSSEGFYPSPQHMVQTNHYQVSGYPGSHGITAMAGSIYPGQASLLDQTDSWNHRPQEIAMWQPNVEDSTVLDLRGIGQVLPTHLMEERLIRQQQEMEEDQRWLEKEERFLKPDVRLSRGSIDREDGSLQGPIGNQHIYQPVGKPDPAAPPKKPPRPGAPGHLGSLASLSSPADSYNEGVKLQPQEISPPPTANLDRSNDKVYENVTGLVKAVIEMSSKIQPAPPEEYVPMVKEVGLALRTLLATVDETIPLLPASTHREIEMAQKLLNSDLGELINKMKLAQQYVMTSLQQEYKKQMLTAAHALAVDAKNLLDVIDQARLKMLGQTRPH", "details": "at 1 µM"}},
  "data": [
    {"compound": "O=C1NC(=O)/C(=C/c2ccc3c(c2)OC(F)(F)O3)S1", "values": [
      {"measurement": "residual activity", "setting": "[1]", "value": 106, "unit": "%"},
      {"measurement": "residual activity", "setting": "[2]", "value": 108, "unit": "%"},
      {"measurement": "residual activity", "setting": "[3]", "value": 110, "unit": "%"},
      {"measurement": "residual activity", "setting": "[4]", "value": "125% (inactive)"},
      {"measurement": "residual activity", "setting": "[5]", "value": 109, "unit": "%"},
      {"measurement": "residual activity", "setting": "[6]", "value": 118, "unit": "%"},
      {"measurement": "residual activity", "setting": "[7]", "value": 121, "unit": "%"},
      {"measurement": "residual activity", "setting": "[8]", "value": 98, "unit": "%"},
      {"measurement": "residual activity", "setting": "[9]", "value": 101, "unit": "%"},
      {"measurement": "residual activity", "setting": "[10]", "value": 112, "unit": "%"}
    ]}
  ]
}
